Data as given in PubChem BioAssay (NCI).
Compounds without any hit were thinned out: in the full panel of roughly 83,000, 20% have a hit.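 Cells were grown in 96-well plates and exposed to the test compound at a single concentration for 48 hours; results are reported as percent growth, with values below 10 considered active.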 The source made the active and inactive calls.

What was measured:
Assay in all cases: NCI-60 one-dose screen, 48 h (100 = growth as untreated, 0 = no growth, -100 = all killed)
Conditions in all cases: 10 µM unless noted
HT29 colon = test system: HT29 colon
SNB-75 CNS = test system: SNB-75 CNS
SNB-19 CNS = test system: SNB-19 CNS
U251 CNS = test system: U251 CNS
PC-3 prostate = test system: PC-3 prostate
SK-MEL-5 melanoma = test system: SK-MEL-5 melanoma
LOX IMVI melanoma = test system: LOX IMVI melanoma
SK-MEL-2 melanoma = test system: SK-MEL-2 melanoma
SK-MEL-28 melanoma = test system: SK-MEL-28 melanoma
UACC-62 melanoma = test system: UACC-62 melanoma

Measured: growth

CC[C@]1(O)CC2CN(CCc3c([nH]c4ccccc34)[C@@](C(=O)OC)(c3cc4c(cc3OC)N(C)[C@H]3[C@@](O)(C(=O)OC)[C@H](OC(C)=O)[C@]5(CC)C=CCN6CC[C@]43[C@@H]65)C2)C1 (some centres undefined)
active: HT29 colon 3.18% | SNB-75 CNS 5.29% | SK-MEL-5 melanoma -61.3%
inactive: SNB-19 CNS 43.8% | U251 CNS 17.3% | PC-3 prostate 28.1% | LOX IMVI melanoma 18.9% | SK-MEL-2 melanoma 34.3%

COc1cc(/C=C/C(=O)c2c(-c3ccc(F)cc3)nc3sc(C)nn23)cc(OC)c1OC
inactive: SNB-75 CNS 10.2% | SNB-19 CNS 84.9% | U251 CNS 21.3% | PC-3 prostate 59.9% | SK-MEL-5 melanoma 27.1% | SK-MEL-28 melanoma 65.7%
active: HT29 colon 6.07% | LOX IMVI melanoma -19.7% | SK-MEL-2 melanoma -26.5%

CCOC(=O)C1=C(COCCN)NC(C)=C(C(=O)OC)C1c1ccccc1Cl (centres undefined)
inactive: HT29 colon 11.4% | SNB-75 CNS 72.3% | SNB-19 CNS 102% | U251 CNS 52.8% | PC-3 prostate 66.9% | UACC-62 melanoma 60.5% | LOX IMVI melanoma 32.3% | SK-MEL-28 melanoma 75.9% | SK-MEL-2 melanoma 90.2%

CO[C@H]1/C=C/O[C@@]2(C)Oc3c(C)c(O)c4c(O)c(c(/C=N/N5C(C)CN(Cc6ccccc6)CC5C)c(O)c4c3C2=O)NC(=O)/C(C)=C\C=C\[C@H](C)[C@H](O)[C@@H](C)[C@@H](O)[C@@H](C)[C@H](OC(C)=O)[C@@H]1C (some centres undefined)
inactive: HT29 colon 87.6% | SNB-75 CNS 127% | SNB-19 CNS 97.8% | U251 CNS 56.9% | SK-MEL-5 melanoma 67.4% | LOX IMVI melanoma 76% | SK-MEL-28 melanoma 94.2%
active: PC-3 prostate -19.5% | SK-MEL-2 melanoma -39.4%

Cn1cnc([N+](=O)[O-])c1S(=O)(=O)Oc1ccc(Cl)cc1
inactive: SNB-75 CNS 103% | SNB-19 CNS 102% | U251 CNS 85.4% | PC-3 prostate 90.8% | SK-MEL-5 melanoma 95.4% | LOX IMVI melanoma 45.2% | SK-MEL-28 melanoma 97.4% | SK-MEL-2 melanoma 90.6%
active: HT29 colon -36.9%

Fc1ccc(-c2nnc(/C=C/c3cn(-c4ccccc4)nc3-c3ccccc3)o2)cc1
inactive: HT29 colon 88.5% | SNB-75 CNS 88.2% | SNB-19 CNS 108% | U251 CNS 82.1% | PC-3 prostate 95.2% | SK-MEL-5 melanoma 105% | LOX IMVI melanoma 83.5% | SK-MEL-28 melanoma 98.9% | SK-MEL-2 melanoma 103%

Cn1c(=O)c2c(nc(Br)n2CCC(=O)Nc2ccc(F)cc2)n(C)c1=O
inactive: HT29 colon 96.3% | SNB-75 CNS 89.1% | SNB-19 CNS 103% | U251 CNS 96.7% | PC-3 prostate 95.9% | SK-MEL-5 melanoma 111% | LOX IMVI melanoma 89.9% | SK-MEL-28 melanoma 112% | SK-MEL-2 melanoma 100%

COc1ccc(-c2csc(NC(=O)c3cc(O)c(O)c(O)c3)n2)cc1
inactive: HT29 colon 92.3% | SNB-75 CNS 58.8% | SNB-19 CNS 59.9% | U251 CNS 45.6% | PC-3 prostate 68.4% | SK-MEL-5 melanoma 51% | LOX IMVI melanoma 50.6% | SK-MEL-28 melanoma 89.1% | SK-MEL-2 melanoma 71.4%

O=C(/C(=C/c1ccc([N+](=O)[O-])cc1)c1ccccc1)c1ccccc1
active: LOX IMVI melanoma 5.01%
inactive: HT29 colon 44.1% | SNB-75 CNS 70.6% | SNB-19 CNS 75.9% | U251 CNS 52.6% | PC-3 prostate 59.1% | SK-MEL-5 melanoma 43.6% | SK-MEL-28 melanoma 97.9% | SK-MEL-2 melanoma 24.9%

Cc1cc(CC(=O)O)n(C)c1C(=O)c1ccc(Cl)cc1
inactive: HT29 colon 109% | SNB-75 CNS 121% | SNB-19 CNS 108% | U251 CNS 99.5% | PC-3 prostate 99.5% | SK-MEL-5 melanoma 98.7% | LOX IMVI melanoma 97.9% | SK-MEL-2 melanoma 115%

Cc1cc(C(=O)O)c(C)cc1C(=O)O
inactive: HT29 colon 103% | SNB-75 CNS 97% | SNB-19 CNS 107% | U251 CNS 109% | PC-3 prostate 92.3% | SK-MEL-5 melanoma 99.9% | LOX IMVI melanoma 103% | SK-MEL-28 melanoma 108% | SK-MEL-2 melanoma 104%

O=[N+]([O-])c1cnc(Sc2ccncn2)c([N+](=O)[O-])c1
inactive: HT29 colon 76.5% | SNB-75 CNS 95.2% | SNB-19 CNS 102% | U251 CNS 100% | PC-3 prostate 96.3% | SK-MEL-5 melanoma 92% | LOX IMVI melanoma 96.8% | SK-MEL-28 melanoma 98.3% | SK-MEL-2 melanoma 110%

COc1ccc2[nH]cc(/C=C3/C(=O)Nc4ccc(Cl)cc43)c2c1
inactive: HT29 colon 17.5% | SNB-19 CNS 70.7% | U251 CNS 38% | PC-3 prostate 64.6% | UACC-62 melanoma 51.8% | LOX IMVI melanoma 17.7% | SK-MEL-28 melanoma 81.1%
active: SNB-75 CNS -1.24%

COc1cc2c(-c3nc4cc(Cl)c(F)cc4s3)cc(=O)oc2c(C)c1OC
active: HT29 colon -80% | SNB-75 CNS -90.3% | U251 CNS -92.3% | SK-MEL-5 melanoma -84.2% | LOX IMVI melanoma -73.5% | SK-MEL-28 melanoma -28.6% | SK-MEL-2 melanoma -82.2%
inactive: SNB-19 CNS 34.7% | PC-3 prostate 19.2%

NS(=O)(=O)c1ccc(NC2=C(Cl)C(=O)c3ccccc3C2=O)cc1
inactive: HT29 colon 105% | SNB-75 CNS 136% | SNB-19 CNS 101% | U251 CNS 97.5% | PC-3 prostate 70.1% | UACC-62 melanoma 96.2% | LOX IMVI melanoma 53.7% | SK-MEL-28 melanoma 124% | SK-MEL-2 melanoma 102%

COc1cc(/C=C/C(=O)c2c(-c3ccc(Cl)cc3)nc3sc(C)nn23)cc(OC)c1OC
inactive: HT29 colon 86.6% | SNB-75 CNS 77.3% | SNB-19 CNS 90.8% | U251 CNS 76.4% | PC-3 prostate 53.6% | SK-MEL-5 melanoma 20.9% | LOX IMVI melanoma 61.6% | SK-MEL-28 melanoma 94% | SK-MEL-2 melanoma 44%

O=C(Nc1nc(-c2ccc(Cl)cc2)cs1)c1cc(O)c(O)c(O)c1
inactive: HT29 colon 71.9% | SNB-75 CNS 36.7% | SNB-19 CNS 25.9% | U251 CNS 23.5% | PC-3 prostate 46.9% | SK-MEL-5 melanoma 24.6% | SK-MEL-28 melanoma 42.9% | SK-MEL-2 melanoma 31.9%
active: LOX IMVI melanoma 1.72%

O=C(Nc1nc(-c2ccccc2)cs1)c1cc(O)c(O)c(O)c1
inactive: HT29 colon 80.8% | SNB-75 CNS 33.1% | SNB-19 CNS 41.5% | U251 CNS 32.1% | PC-3 prostate 58.8% | SK-MEL-5 melanoma 44.1% | LOX IMVI melanoma 40.2% | SK-MEL-28 melanoma 76.8% | SK-MEL-2 melanoma 56.8%

COc1cc2c(C#N)n3c(c2cc1OC)C(=O)C(c1ccccc1)Oc1ccccc1-3 (centres undefined)
inactive: HT29 colon 50.2% | SNB-75 CNS 52.5% | SNB-19 CNS 41.1% | U251 CNS 24.4% | PC-3 prostate 33.4% | SK-MEL-5 melanoma 25.5% | LOX IMVI melanoma 22.2% | SK-MEL-28 melanoma 93.3% | SK-MEL-2 melanoma 64.8%

COc1cc(/C=C/C(=O)Nc2ccc3c(c2)/C(=C\c2cccn2C)C(=O)N3)cc(OC)c1OC
inactive: HT29 colon 53.9% | SNB-19 CNS 65.3% | U251 CNS 52.4% | PC-3 prostate 59.9% | SK-MEL-5 melanoma 18.2% | LOX IMVI melanoma 41.4% | SK-MEL-2 melanoma 25.1%
active: SNB-75 CNS 9.39%

Cc1nn(-c2ccccc2)c2nc(Cl)c(/C=C/C(=O)c3ccccc3)c(-c3ccccc3)c12
inactive: HT29 colon 103% | SNB-75 CNS 89.4% | SNB-19 CNS 98.9% | U251 CNS 104% | PC-3 prostate 101% | SK-MEL-5 melanoma 96.3% | LOX IMVI melanoma 96.1% | SK-MEL-28 melanoma 109% | SK-MEL-2 melanoma 96.4%

Cc1ccc2c(c1)C(=O)/C(=C/c1ncc([N+](=O)[O-])n1C)O2
inactive: SNB-75 CNS 73.8% | SNB-19 CNS 11.8%
active: HT29 colon -19.8% | U251 CNS -19% | PC-3 prostate -2.93% | SK-MEL-5 melanoma -38.5% | LOX IMVI melanoma -3.36% | SK-MEL-28 melanoma -17.2% | SK-MEL-2 melanoma -57.8%

Fc1ccc(-c2nc(Nc3ccc(-c4nc5ccccc5[nH]4)cc3)nc(N3CCOCC3)n2)cc1
active: HT29 colon -78.6% | SNB-75 CNS -92.6% | SNB-19 CNS -81.2% | U251 CNS -93% | PC-3 prostate -93.5% | SK-MEL-5 melanoma -97.6% | LOX IMVI melanoma -93% | SK-MEL-28 melanoma -84.7% | SK-MEL-2 melanoma -71.3%

O=C(/C(=C/c1cccc([N+](=O)[O-])c1)c1ccccc1)c1ccccc1
inactive: HT29 colon 52.7% | SNB-75 CNS 56.8% | SNB-19 CNS 77% | U251 CNS 56.3% | PC-3 prostate 64% | SK-MEL-5 melanoma 41.5% | LOX IMVI melanoma 10.7% | SK-MEL-28 melanoma 92.8% | SK-MEL-2 melanoma 28.8%

CC(=O)c1ccc2c3c(n(C)c2c1)CCCC3
inactive: HT29 colon 92.6% | SNB-75 CNS 92.1% | SNB-19 CNS 99.6% | U251 CNS 102% | PC-3 prostate 100% | SK-MEL-5 melanoma 102% | SK-MEL-28 melanoma 96.5% | SK-MEL-2 melanoma 104%

Cc1cc2c(C#N)n3c(c2cc1C)C(=O)C(c1ccccc1)Oc1ccccc1-3 (centres undefined)
inactive: HT29 colon 18.5% | SNB-75 CNS 15.6% | SNB-19 CNS 35.9% | U251 CNS 18.3% | PC-3 prostate 28.3% | SK-MEL-5 melanoma 22.7% | LOX IMVI melanoma 20% | SK-MEL-28 melanoma 85.1% | SK-MEL-2 melanoma 45.2%
